The structures appear in SMILES notation. A number with no mark means an inactive call. No rule for the calls is given here.

Chain of Pantothenate synthetase (Mycobacterium tuberculosis (strain ATCC 25618 / H37Rv)) (P9WIL5 whole entry, looked up): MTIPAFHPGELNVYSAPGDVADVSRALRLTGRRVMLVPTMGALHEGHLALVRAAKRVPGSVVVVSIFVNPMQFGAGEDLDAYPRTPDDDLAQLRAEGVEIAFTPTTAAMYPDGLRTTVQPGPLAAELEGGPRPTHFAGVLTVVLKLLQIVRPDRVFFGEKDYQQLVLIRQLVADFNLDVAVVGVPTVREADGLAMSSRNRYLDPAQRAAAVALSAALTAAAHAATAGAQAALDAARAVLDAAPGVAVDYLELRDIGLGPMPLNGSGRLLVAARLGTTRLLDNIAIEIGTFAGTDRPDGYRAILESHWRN

This test concerns the target Pantothenate synthetase (Mycobacterium tuberculosis (strain ATCC 25618 / H37Rv)) (UniProt P9WIL5). The test can be described thus: Recombinant Mtb pantothenate synthetase (PanC) inhibitors, coupled enzyme, confirmatory (AID 375).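 Also: 0% = full reaction with vehicle and 100% = no enzyme background.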 The conditions noted are these: coupled enzyme assay; at 10 µM, hits give high values.
For `Cn1c(C(=O)OCC(=O)NCC2CCCO2)cc2sccc21` (stereo not given), the inhibition (commonly the drop in the measured response relative to a control, in per cent) is 2%. The result for `CCN1CCN(Cc2c(C)[nH]c3ccc(OC)cc3c2=O)CC1` reads 1%; that for `Cc1ccccc1-c1nc(CN2CCC(C(=O)NCCCN3CCCC3)CC2)c(C)o1`, 0%; that for `Cc1ccccc1N1C(N)=NC(N)=NC1(C)C`, 0%. Consider `CCOc1ccc2[nH]c(=O)c(CN(CCOC)C(=O)N3CCOCC3)cc2c1`, for which the inhibition was 8%. Under `CC(C)(C)NCc1cc2ccccc2[nH]c1=O` stands 0%. Under `O=C(NC1CC2CCC1C2)c1ccc(CN2CCOCC2)cc1` (stereo not given) stands 5%. On to `Oc1ccc(Cl)cc1-c1cc(-c2ccccc2)n[nH]1`, for which the inhibition was 0%. Under `OC(CCN1CCOCC1)(c1ccc(Cl)cc1)C1CCCCC1` (stereo not given) stands 0%; under `CCOC(=O)c1sc2nc(SCC#N)n(CCCN3CCCC3=O)c(=O)c2c1C`, 0%; under `COc1cccc(OC)c1OCCN1CCN(C(=O)c2ccco2)CC1`, 0%. With `Cn1cccc1-c1cc(C(=O)O)[nH]n1`, the inhibition is 0%. As to `CC(=O)Oc1cc(C(C)C)c(OCCN(C)C)cc1C`, the inhibition was 11%. Under `CC1(C2(O)CC(c3ccccc3)ON2)CCCCC1` (stereo not given) stands 2%; under `c1ccc(Cn2ncc3c2ncn2c(-c4ccncc4)nnc32)cc1`, 0%. The result for `COc1ccc2nc(NC(=O)C(NS(=O)(=O)c3cccs3)C(C)C)sc2c1` (stereo not given) reads 0%; that for `CCN(CC)S(=O)(=O)c1ccc2oc(C(=O)N3CCOCC3)c(C)c2c1`, 0%; that for `CC(C)Cc1nc(N2CCN(C(=O)c3ccco3)CC2)c(C#N)c2c1CCC2`, 5%. The result for `Cc1nnc(SCc2cnc(-c3ccccc3)o2)[nH]c1=O` reads 0%. As to `CN(C)c1ccc(NC(=O)c2ccncc2)c2ccccc12`, the inhibition was 6%. The result for `c1cncc(C2Nc3ccccc3-c3nc4ccccc4n32)c1` (stereo not given) reads 7%; that for `Cc1noc(C)c1S(=O)(=O)N1CCN(Cc2ccc3c(c2)OCO3)CC1`, 0%. Under `COc1ccccc1N1CCN(C(=O)c2ccc(S(=O)(=O)N3CCCCCC3)cc2)CC1` stands 2%; under `COc1ccc(-n2c(N)c(C(=O)NCc3ccco3)c3nc4ccccc4nc32)c(OC)c1`, 4%; under `CC1(C)NC(=O)N(CC(O)CN(Cc2ccccc2)Cc2ccccc2)C1=O` (stereo not given), 0%. `CCc1nnc(SCC(=O)NC2CCCCC2)nc1CC`: the inhibition was 1%. Under `NC(=O)NC(c1ccccc1)c1ccccc1F` (stereo not given) stands 3%; under `Cn1c(SCC(=O)Nc2ccc(F)cc2)nnc1-c1cccnc1`, 0%. Under `Nc1nc(Nc2ccc(Cl)cc2Cl)nc(C(F)(F)F)n1` stands 0%; under `CC(=O)OC[C@H]1O[C@@H](n2ncc(=O)[nH]c2=O)[C@H](OC(C)=O)[C@@H]1OC(C)=O`, 0%; under `COc1ccc(NC(=O)C2CCCN(S(=O)(=O)c3cccc4cccnc34)C2)cc1OC` (stereo not given), 0%.

In the case of `CC(Oc1ccccc1)C(=O)NC1CCN(Cc2ccccc2)CC1` (stereo not given), the inhibition was 7%. Under `Cc1nc2c(c(=O)n1CC1CCCO1)c1nc3ccccc3nc1n2CC(C)C` (stereo not given) stands 0%. Under `COC(=O)c1[nH]c(C)c(/C(O)=C2\C(=O)C(=O)N(CCN3CCOCC3)C2c2cccs2)c1C` (stereo not given) stands 4%; under `Nc1cc(C(=O)O)ccc1Nc1ccc(F)c(F)c1`, 5%. The result for `CCSc1nc2ccccc2n1CCC(=O)O` reads 0%; that for `O=C(O)c1ccc(COc2ccc(Cl)cc2)o1`, 0%. Consider `O=C(OCn1nnc2ccccc2c1=O)c1cc2ccccc2o1`, for which the inhibition is 2%. For `c1ccc2[nH]c(CSc3nnc(-c4ccncc4)o3)nc2c1`, the inhibition was 4%. In the case of `O=C(CSc1nc(-c2ccccc2)cs1)NC(=O)NCc1ccco1`, the inhibition was 0%.

Values taken from PubChem BioAssay.
